The target in assay [1] is Cellular tumor antigen p53 (Homo sapiens) (UniProt P04637). In words: TOX21_p53_BLA_p2_ratio: Tox21 HCT-116 p53 Agonism Beta-lactamase Assay, Ratio, Phase 2 (AID 2283592). A digest of the protocol: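 In this cell-based reporter format, HCT116 cells were dosed with chemicals delivered from DMSO by 217-fold dilution and incubated 16 h at 37C. Emission at 460 and 530 nm after 2 h CCF4-AM loading provided the ratio, fitted upward versus DMSO.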

Assay [2] has the same target. The assay can be described thus: TOX21_p53_BLA_p3_ratio: Tox21 HCT-116 p53 Agonism Beta-lactamase Assay, Ratio, Phase 3 (AID 2283596). A digest of the protocol:
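HCT116 p53-bla cells (4000/well) given compound in DMSO (217-fold dilution) after 5 h, incubated 16 h at 37C. CCF4-AM substrate 2 h at room temperature; 460/530 nm emission ratio, gain fitted against DMSO.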

Assay [3] is described as follows: TOX21_p53_BLA_p5_viability: Viability Assessment in the Tox21 HCT-116 p53 Agonism Beta-lactamase Assay, Phase 5 (AID 2283600). Summed up:
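Compounds, pinned from DMSO at 217-fold dilution, were left on the cells for 16 h. The viability endpoint was ATP content measured by CellTiter-Glo luminescence, where falling signal reflects cytotoxicity.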

For assay [4], the target named is Cellular tumor antigen p53 (Homo sapiens) (UniProt P04637). The assay can be described thus: TOX21_p53_BLA_p4_ratio: Tox21 HCT-116 p53 Agonism Beta-lactamase Assay, Ratio, Phase 4 (AID 2283601). Summed up: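 Signal is the blue/green (460nm/530nm) ratio of cleaved versus uncleaved CCF4-AM substrate, read after 2 h substrate loading. Cells were HCT116 carrying the p53-responsive beta-lactamase reporter, dosed 16 h at 37C, 5% CO2; CellTiter-Glo measured in parallel.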

The subject of assay [5] is Brachyury (BRA) Protein Expression, Deisenroth Lab, TBXT (gene 6862). In words: CCTE_Deisenroth_DEVTOX-GLR_legacy_Bra: (Legacy) CCTE's DevTox GLR-Endo Assay Evaluation of Brachyury (BRA) Protein Expression, Deisenroth Lab (AID 2284329; active = hit-call score of the fitted dose curve at least 0.9, where 1 is the maximum; inactive = score below 0.9). Summed up:
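Human pluripotent RUES2-GLR line was exposed twice during 48 h differentiation to a 10-point series, 1 nM - 200 uM. Fraction of Bra-positive cells was scored by imaging against pluripotent baseline and fitted after 0.2% DMSO subtraction.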

The nature of assay [6]: CCTE_Deisenroth_DEVTOX-GLR_legacy_CellCount: (Legacy) Viability Assessment in CCTE's DevTox GLR-Endo Assay, Deisenroth Lab (AID 2284331; active = hit-call score of the fitted dose curve at least 0.9, where 1 is the maximum; inactive = score below 0.9). Particulars: actives raise or lower the signal. Summed up: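 Seed RUES2-GLR 24 h; differentiate 48 h, dosing at 0 and 24 h; fix, stain nuclei; image 5 fields/well; count nuclei. Conc. 1 nM - 200 uM, single technical replicate, n=4 experiments; bidirectional fit vs 0.2% DMSO.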

Assay [7] concerns SRY-box transcription factor 17 (SOX17) Protein Expression, Deisenroth Lab, SOX17 (gene 64321). The assay can be described thus: CCTE_Deisenroth_DEVTOX-GLR_legacy_Sox17: (Legacy) CCTE's DevTox GLR-Endo Assay Evaluation of SRY-box transcription factor 17 (SOX17) Protein Expression, Deisenroth Lab (AID 2284341; active = hit-call score of the fitted dose curve at least 0.9, where 1 is the maximum; inactive = score below 0.9). As to conditions: actives raise or lower the signal. Summed up: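 Using the RUES2-GLR line, compounds are tested as 10-point series during 48-h defined-media differentiation. Sox17 reporter fluorescence per cell determines positivity; endpoint is percentage positive, analysed bidirectionally versus DMSO baseline.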

The test system of assay [8] is SRY-box transcription factor 2 (SOX2) Protein Expression, Deisenroth Lab, SOX2 (gene 6657). In words: CCTE_Deisenroth_DEVTOX-GLR_legacy_Sox2: (Legacy) CCTE's DevTox GLR-Endo Assay Evaluation of SRY-box transcription factor 2 (SOX2) Protein Expression, Deisenroth Lab (AID 2284346; active = hit-call score of the fitted dose curve at least 0.9, where 1 is the maximum; inactive = score below 0.9). Summed up: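 hPSC RUES2-GLR, 384-well; 24 h seed → 48 h endoderm differentiation, 2 doses q24h, 1 nM–200 uM. Fix, nuclear dye, 5 fields/well. Sox2+ cells/cell count; cell positive if >5x BMAD over endoderm ctrl; gain direction vs DMSO.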

The test system is the same in assay [9]. In words: CCTE_Deisenroth_DEVTOX-GLR_Endo_SOX2: CCTE's DevTox GLR-Endo Assay Evaluation of SRY-box transcription factor 2 (SOX2) Protein Expression, Deisenroth Lab (AID 2284412). Summed up: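 RUES2-GLR human pluripotent cells were seeded 24 h, then differentiated 48 h with two chemical exposures 24 h apart. Cells were fixed, nuclei stained and imaged by high-content microscopy. Endpoint is %SOX2+ cells over cell count, minus 0.2% DMSO control; 10-point series 1 nM–200 uM.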

For assay [10], the system named is SRY-box transcription factor 17 (SOX17) Protein Expression, Deisenroth Lab, SOX17 (gene 64321). The assay can be described thus: CCTE_Deisenroth_DEVTOX-GLR_Endo_SOX17: CCTE's DevTox GLR-Endo Assay Evaluation of SRY-box transcription factor 17 (SOX17) Protein Expression, Deisenroth Lab (AID 2284413; active = hit-call score of the fitted dose curve at least 0.9, where 1 is the maximum; inactive = score below 0.9). Summed up:
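Seed RUES2-GLR cells 24 h; start endoderm differentiation; dose at 0 and 24 h (1 nM - 200 uM, 10 points); fix at 48 h, stain nuclei, image 5 fields/well; compute SOX17+/total cells vs 0.2% DMSO.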

Assay [11] has as its system Brachyury (BRA) Protein Expression, TBXT (gene 6862). In words: CCTE_Deisenroth_DEVTOX-GLR_Endo_BRA: CCTE's DevTox GLR-Endo Assay Evaluation of Brachyury (BRA) Protein Expression, Deisenroth Lab (AID 2284417; active = hit-call score of the fitted dose curve at least 0.9, where 1 is the maximum; inactive = score below 0.9). A digest of the protocol: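 Percent BRA+ (mesoderm) RUES2-GLR cells after 48 h differentiation with two exposures, 1 nM - 200 uM; 0.2% DMSO control subtracted.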

Assay [12] is described as follows: CCTE_Deisenroth_DEVTOX-GLR_Endo_CellCount: Viability Assessment in CCTE's DevTox GLR-Endo Assay, Deisenroth Lab (AID 2284420; active = hit-call score of the fitted dose curve at least 0.9, where 1 is the maximum; inactive = score below 0.9). A digest of the protocol: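 Nuclei counted by fluorescence microscopy as a surrogate for cell number, expressed as percent change relative to 0.2% DMSO control. Human RUES2-GLR cells, 48 h differentiation, dosed twice; 1 nM - 200 uM series.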

Assay [13] deals with SRY-box transcription factor 17 (SOX17) Protein Expression, Deisenroth Lab, SOX17 (gene 64321). In words: CCTE_Deisenroth_DEVTOX-GLR_Pluri_SOX17: CCTE's DevTox GLR-Pluri Assay Evaluation of SRY-box transcription factor 17 (SOX17) Protein Expression, Deisenroth Lab (AID 2284427). A digest of the protocol: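 Readout: percent SOX17+ cells (SOX17+ count/cell count) by high-content imaging of an inducible fluorescent reporter, corrected for 0.2% DMSO solvent control. RUES2-GLR cells, 48 h differentiation, dosed twice at 24 h intervals, 1 nM - 200 uM.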

For assay [14], the system named is SRY-box transcription factor 2 (SOX2) Protein Expression, Deisenroth Lab, SOX2 (gene 6657). The assay can be described thus: CCTE_Deisenroth_DEVTOX-GLR_Pluri_SOX2: CCTE's DevTox GLR-Pluri Assay Evaluation of SRY-box transcription factor 2 (SOX2) Protein Expression, Deisenroth Lab (AID 2284428; active = hit-call score of the fitted dose curve at least 0.9, where 1 is the maximum; inactive = score below 0.9). Summed up: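 RUES2-GLR (human pluripotent), 48 h post-dosing, 2 exposures q24h, 1 nM–200 uM 10-pt. Fixed, nuclear dye, high-content imaging 5 fields/well. Endpoint: % SOX2+ cells (SOX2+/total count) vs 0.2% DMSO; n≥4.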

The nature of assay [15]: CCTE_Deisenroth_DEVTOX-GLR_Pluri_CellCount: Viability Assessment in CCTE's DevTox GLR-Pluri Assay Evaluation of Total Cell Counts, Deisenroth Lab (AID 2284430; active = hit-call score of the fitted dose curve at least 0.9, where 1 is the maximum; inactive = score below 0.9). A digest of the protocol: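 RUES2-GLR human pluripotent cells, seeded 24 h, then differentiated 48 h with two chemical exposures 24 h apart; 10-point series 1 nM - 200 uM. Fixed, nuclear-stained, imaged (5 fields/well); nuclei count as % change vs 0.2% DMSO.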

For assay [16], the target named is Cellular tumor antigen p53 (Homo sapiens) (UniProt P04637). The assay can be described thus: TOX21_p53_BLA_p5_ratio: Tox21 HCT-116 p53 Agonism Beta-lactamase Assay, Ratio, Phase 5 (AID 2283599). Summed up:
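Beta-lactamase reporter ratio (blue 460 nm over green 530 nm, 405 nm excitation) after 2 h CCF4-AM loading, in HCT-116 cells exposed 16 h at 37 C to compounds pinned at 217-fold dilution. Increases relative to DMSO baseline scored.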

Assay [17] can be described thus: CCTE_Harrill_HTTr_Viability_MCF7: CCTE's 6-hour Cell Viability Assessment for the High-Throughput Transcriptomics (HTTr) Platform, in MCF-7 cells cultured in DMEM + 10% fetal bovine serum, Harrill Lab (AID 2284010; active = hit-call score of the fitted dose curve at least 0.9, where 1 is the maximum; inactive = score below 0.9). A digest of the protocol: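 Cells were dosed with chemicals in an eight-point dilution series, imaged 6 hours later for propidium iodide uptake, and the endpoint was analyzed by bidirectional fitting against DMSO as negative control.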

The nature of assay [18]: CCTE_Harrill_HTTr_Apoptosis_MCF7: CCTE's 6-hour Apoptosis Assessment for the High-Throughput Transcriptomics (HTTr) Platform, in MCF-7 cells cultured in DMEM + 10% fetal bovine serum, Harrill Lab (AID 2284011; active = hit-call score of the fitted dose curve at least 0.9, where 1 is the maximum; inactive = score below 0.9). A digest of the protocol:
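Read-out: CellEvent Caspase 3/7 Green signal by high content imaging, gain-of-signal indicating apoptosis. MCF-7 cells, DMEM + 10% FBS, eight-point dilution series, 6 h exposure. Curves fitted bidirectionally relative to DMSO negative control.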

The nature of assay [19]: CCTE_Harrill_HTTr_CellCount_MCF7: CCTE's Cell Proliferation Assessment for the High-Throughput Transcriptomics (HTTr) Platform, Harrill Lab (AID 2284012).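 Note: count of Hoechst-stained nuclei per well by high-content imaging in MCF-7 cells; cells exposed to compound for six hours; intended direction is loss of nuclei count meaning fewer cells.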 Summed up:
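Chemicals in eight-point dilution series are added to MCF-7 cells for six hours, nuclei are stained with Hoechst and imaged, and per-well nuclei counts are fitted in both directions relative to DMSO controls.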

Inconclusive results are not listed. Calls of active or inactive are those of the source. Rule for the calls, unless noted: active = hit-call score of the fitted dose curve at least 0.9, where 1 is the maximum; inconclusive = response in the unintended direction; inactive = score below 0.9.

Chain of Cellular tumor antigen p53 (Homo sapiens) (P04637 whole entry, looked up): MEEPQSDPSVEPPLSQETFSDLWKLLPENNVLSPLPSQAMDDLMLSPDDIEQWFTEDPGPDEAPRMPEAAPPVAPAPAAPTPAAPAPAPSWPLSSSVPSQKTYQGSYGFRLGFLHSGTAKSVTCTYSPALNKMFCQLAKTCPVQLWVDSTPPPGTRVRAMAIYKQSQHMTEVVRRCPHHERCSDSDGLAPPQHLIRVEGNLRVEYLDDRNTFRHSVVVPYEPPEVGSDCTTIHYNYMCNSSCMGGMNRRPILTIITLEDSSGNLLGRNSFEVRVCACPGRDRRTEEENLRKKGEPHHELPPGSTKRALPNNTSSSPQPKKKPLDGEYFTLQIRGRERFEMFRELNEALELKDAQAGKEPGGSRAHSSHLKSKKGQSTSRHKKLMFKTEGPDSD

As to `CC1(C)S[C@@H]2[C@H](NC(=O)Cc3ccccc3)C(=O)N2[C@H]1C(=O)O`, the outcome in assay [1], in [2], in [3], in assay [4], in assay [5] and in [6] was inactive. Moreover, the compound was called inactive in assay [7], in assay [8], in assay [9], in [10], in assay [11] and in assay [12]. The result in assay [13], in assay [14] and in assay [15] was inactive.

Turning to `FC1(F)C(F)(F)C(F)(F)C2(F)C(F)(F)C(F)(F)C(F)(F)C(F)(F)C2(F)C1(F)F` (configuration not stated), the result in assay [1], in [2], in [16] and in assay [4] was inactive.

With `OCC(O)COc1ccc(Cl)cc1` (configuration not stated), the result in assay [1], in assay [2], in assay [3] and in assay [4] was inactive.

On to `C#CC(O)CCCCC` (configuration not stated), for which the outcome in assay [1], in assay [2], in assay [3] and in assay [4] was inactive.

For the compound `CO[C@@]1(NC(=O)C2SC(=C(C(N)=O)C(=O)O)S2)C(=O)N2C(C(=O)O)=C(CSc3nnnn3C)CS[C@@H]21` (some centres not stated), the result in assay [1], in assay [2] and in assay [4] was inactive.

For the compound `CC(CN(C)C)CN1c2ccccc2CCc2ccccc21` (configuration not stated), the result in assay [1], in [2], in [3] and in [4] was inactive.

On to `C[C@@H](N)C(=O)O`, for which the outcome in assay [1], in assay [2], in [3] and in [4] was inactive.

For the compound `C=CCc1ccccc1OCC(O)CNC(C)C` (configuration not stated), the outcome in assay [1], in assay [2] and in assay [4] was inactive.

On to `CC(CN(C)C)CN1c2ccccc2S(=O)(=O)c2ccccc21` (configuration not stated), for which the result in assay [1], in assay [2], in assay [16] and in assay [4] was inactive.

Take `CCC=O`: the result in assay [1], in assay [2], in assay [16] and in assay [4] was inactive.

In the case of `NC(=O)N1c2ccccc2CC(=O)c2ccccc21`, the outcome in [1], in [2], in assay [16], in assay [4], in [17] and in assay [18] was inactive. The call in [19] was inactive.

Turning to `CN(C)CCN(Cc1ccc(Cl)cc1)c1ccccn1`, the result in assay [1], in assay [2], in assay [16] and in assay [4] was inactive.

As to `Nc1ncnc2c1ncn2[C@@H]1O[C@H](COP(=O)(O)O)[C@@H](O)[C@H]1O`, the result in assay [1], in assay [2], in assay [16] and in assay [4] was inactive.

As for `COC(=O)c1cccc(Cl)c1`, the outcome in [1], in assay [2], in [3] and in [4] was inactive.

For `O=C(CO)[C@@H](O)[C@H](O)[C@@H](O)CO`, the outcome in [1], in assay [2] and in assay [3] was inactive.

`O=C(O)[C@H]1CN(C/C=C/P(=O)(O)O)CCN1`: the outcome in assay [1], in assay [2] and in assay [4] was inactive.

`[O]=[Bi][O][Bi]=[O]`: the result in assay [1], in [2], in assay [3] and in assay [4] was inactive.

The term AC50 denotes the concentration at which the activity in the assay is half-maximal. In the case of `COc1ccc(Nc2ccc(OC)cc2)cc1`, the AC50 is 71.5 µM (active) in assay [1] and 73.2 µM (active) in assay [4]. The result in assay [2] and in assay [16] was inactive.

The values are drawn from PubChem BioAssay (EPA / NIEHS).
